Compounds without any hit were thinned out: in the full panel of roughly 83,000, 20% have a hit.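 Negative percent growth values reflect cell death: -40 means 40% of the cells present at the start died, and -100 means all died.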 The source made the active and inactive calls. How the source made its calls: active means growth percent below 10; inactive means the rest.
How the values were obtained:
Experiment in all cases: NCI-60 one-dose screen, 48 h (100 = growth as untreated, 0 = no growth, -100 = all killed)
Conditions in all cases: 10 µM
HOP-92 NSCLC = tested on: HOP-92 NSCLC
COLO 205 colon = tested on: COLO 205 colon
RXF 393 renal = tested on: RXF 393 renal
SNB-75 CNS = tested on: SNB-75 CNS
SK-MEL-5 melanoma = tested on: SK-MEL-5 melanoma
CCRF-CEM leukemia = tested on: CCRF-CEM leukemia
OVCAR-4 ovarian = tested on: OVCAR-4 ovarian
SK-OV-3 ovarian = tested on: SK-OV-3 ovarian
IGROV1 ovarian = tested on: IGROV1 ovarian
NCI/ADR-RES ovarian = tested on: NCI/ADR-RES ovarian
T-47D breast = tested on: T-47D breast
MCF7 breast = tested on: MCF7 breast
HCT-116 colon = tested on: HCT-116 colon
HCC-2998 colon = tested on: HCC-2998 colon
KM12 colon = tested on: KM12 colon
UACC-62 melanoma = tested on: UACC-62 melanoma
SK-MEL-2 melanoma = tested on: SK-MEL-2 melanoma
SN12C renal = tested on: SN12C renal

Structure (SMILES) | growth (HOP-92 NSCLC) | growth (COLO 205 colon) | growth (RXF 393 renal) | growth (SNB-75 CNS) | growth (SK-MEL-5 melanoma) | growth (CCRF-CEM leukemia) | growth (OVCAR-4 ovarian) | growth (SK-OV-3 ovarian) | growth (IGROV1 ovarian) | growth (NCI/ADR-RES ovarian) | growth (T-47D breast) | growth (MCF7 breast) | growth (HCT-116 colon) | growth (HCC-2998 colon) | growth (KM12 colon) | growth (UACC-62 melanoma) | growth (SK-MEL-2 melanoma) | growth (SN12C renal)
COc1cc(-c2nc3ccc(C)cc3[nH]2)ccc1OCc1nnc(-c2ccccc2Br)o1 | 84.3% (inactive) | 72.8% (inactive) | 1.93% (active) | 112% (inactive) | 41.1% (inactive) | 19.4% (inactive) | 80.7% (inactive) | 75.1% (inactive) | 90.3% (inactive) | 75% (inactive) | 28% (inactive) | 44.4% (inactive) | 61% (inactive) | 77.2% (inactive) | 65.9% (inactive) | – | – | –
Cc1ccc(S(=O)(=O)N2CCN(S(=O)(=O)c3oc(-c4ccccc4)nc3C#N)CC2)cc1 | 93% (inactive) | – | 87.6% (inactive) | 92.6% (inactive) | 63.7% (inactive) | 75.7% (inactive) | 71.8% (inactive) | – | – | – | 60.8% (inactive) | 47.6% (inactive) | 84.6% (inactive) | 106% (inactive) | 82.5% (inactive) | 45.3% (inactive) | – | –
C#C[C@]1(O)CC[C@H]2[C@@H]3CC=C4c5sc(Nc6cc(C)cc(C)n6)nc5CC[C@]4(C)[C@H]3CC[C@@]21C | -22.2% (active) | -95.5% (active) | -40% (active) | – | -99.7% (active) | 5% (active) | 25.6% (inactive) | – | – | – | -35.6% (active) | -89.7% (active) | -56.1% (active) | 1.37% (active) | -16.7% (active) | – | -28.4% (active) | -3.77% (active)
COc1ccc(Cc2nn(CC(=O)N/N=C/c3ccc(Br)cc3)c(=O)c3c(C)noc23)cc1 | -15% (active) | – | -33.7% (active) | – | 85.7% (inactive) | 40.5% (inactive) | -44% (active) | – | – | 41.1% (inactive) | -1.9% (active) | 40.4% (inactive) | 0.469% (active) | 73.8% (inactive) | 60.7% (inactive) | – | – | –
